Assay outcomes (PubChem BioAssay)
Compounds with a hit are over-represented: about 1.4% of the library has one in this group of screens.
SARS PLpro yeast-1: SARS-CoV PLP inhibition in yeast | S. cerevisiae expressing SARS-CoV PLpro, growth rescue | hit rate 0.19% among 330,000 | Potency, µM (doses to about 32.9 µM), for the others: at the highest dose activity, positive = growth rescue, usual class: activators; calls by dose curve; note: potency is the fitted concentration of half-maximal effect; 0% is about no effect; nearly all actives have a fitted effect of over 55% in size
AMA1 RON2 block: inhibitors of Plasmodium falciparum AMA1-RON2 interaction. Potency, µM (titrated, usually from 58.2 µM), inactives show at the highest dose activity change, negative = inhibition, actives largely listed as inhibitors. hit rate 0.2% among 360,000. AlphaScreen AMA1-biotinylated RON2 peptide binding;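 note: potency is the fitted concentration of half-maximal effect; 0% = vehicle wells and -100% = peptide control; nearly all actives have a fitted effect of over 45% in size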
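AMA1 (3D7) with his tag at 25 nM final met compounds first, then biotinylated RON2 peptide at 25 nM; detection used donor plus acceptor beads, 10 µg/mL apiece, read by AlphaScreen after 30 min at room temperature.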
Vaccinia Venus: inhibitors of vaccinia virus (Venus reporter); Vaccinia virus Venus reporter expression, fluorescence; AID 720580; hit rate 0.46% among 330,000; Potency, µM (highest dose often 36.5 µM), for inactives: top-dose activity change, negative = inhibition, usual class: inhibitors; calls by dose curve; tested in A549 cells; note: potency is the fitted concentration of half-maximal effect; % is set by controls: 0 for no effect and ±100 for the full control effect; nearly all actives have a fitted effect of over 30% in size
AmpC inh no detg: AmpC beta-lactamase inhibition without detergent; P00811; Potency, µM (highest dose often 57.1 µM), for inactives: at the top dose activity change, negative = inhibition, hits mostly inhibitors; AmpC nitrocefin hydrolysis, absorbance 480 nm, 0.0001% Triton; hit rate 0.52% among 330,000;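 note: potency is the fitted concentration of half-maximal effect; plate controls were no compound for no effect and no enzyme for full effect; nearly all actives have a fitted effect of over 20% in size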
Target sequence (P00811 whole entry, looked up): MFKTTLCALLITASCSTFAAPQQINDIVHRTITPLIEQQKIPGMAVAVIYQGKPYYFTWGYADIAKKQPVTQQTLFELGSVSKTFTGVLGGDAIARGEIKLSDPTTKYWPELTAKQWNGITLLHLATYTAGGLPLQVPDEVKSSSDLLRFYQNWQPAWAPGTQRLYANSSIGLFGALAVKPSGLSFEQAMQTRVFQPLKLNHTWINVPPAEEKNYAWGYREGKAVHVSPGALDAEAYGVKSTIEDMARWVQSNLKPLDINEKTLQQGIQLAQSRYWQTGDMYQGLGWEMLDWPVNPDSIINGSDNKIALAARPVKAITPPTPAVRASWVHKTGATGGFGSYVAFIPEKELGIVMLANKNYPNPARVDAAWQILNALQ
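20 mM phosphate pH 7.0 + 0.01% (detergent screen) or 0.0001% Triton X-100; 5.3 nM AmpC reagent; cpd preinc 15 min RT; nitrocefin (800 uM stock) to start; A480 q20 s × 4 min; Activity was normalised to no-enzyme and no-compound control wells.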
AmpC detergent: inhibitors of E. coli AmpC beta-lactamase with detergent; P00811; AmpC hydrolysis of nitrocefin, absorbance 480 nm, 0.01% Triton; Potency, µM (doses to about 114 µM), without a hit: at the top dose activity change, negative = inhibition, most hits filed as inhibitors; hit rate 0.041% among 370,000; AID 485294;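 note: potency is the fitted concentration of half-maximal effect; 0% = no-compound wells and -100% = no-enzyme wells; nearly all actives have a fitted effect of over 25% in size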
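20 mM phosphate pH 7.0 + 0.01% (detergent screen) or 0.0001% Triton X-100; 5.3 nM AmpC reagent; cpd preinc 15 min RT; nitrocefin (800 uM stock) to start; A480 q20 s × 4 min; Activity was normalised to no-enzyme and no-compound control wells.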
VACV mCherry inh: inhibitors of vaccinia virus infection (mCherry reporter signal). AID 720579. hit rate 0.63% among 310,000. Potency, µM (highest dose often 36.5 µM), inactives show top-dose activity change, negative = inhibition, usual class: inhibitors. Vaccinia virus mCherry reporter infection, fluorescence; calls by dose curve; tested in A549 cells; note: potency is the fitted concentration of half-maximal effect; % is set by controls: 0 for no effect and ±100 for the full control effect; nearly all actives have a fitted effect of over 35% in size
SARS PLpro yeast-2: Inhibits SARS-CoV PLP in yeast, hit validation. hit rate 19% among 1,000. yeast expressing SARS-CoV PLpro, growth phenotype rescue. calls only. shares compounds with SARS PLpro yeast-1; call rule not given here
Active calls of the source: *; i = inactive; ? = inconclusive; / = no result shown; + = active, no number; [ ] = remark or other dose. Unless noted, calls come from the whole dose curve; as a rule, active = well fitted curve in the direction sought with a large enough effect; inconclusive = small, poorly fitted or top-dose-only effect, or another doubt; inactive = no such curve, though single readings can be large; an effect the other way counts as inactive or inconclusive.

SMILES | SARS PLpro yeast-1 | AMA1 RON2 block | Vaccinia Venus | AmpC inh no detg | AmpC detergent | VACV mCherry inh | SARS PLpro yeast-2
O=C(CSc1nnc(-c2ccccc2O)n1Cc1ccccc1)NNC(=O)c1ccccc1O | 6.31µM* | 58.0% | -16.7% | -37.6% | -12.2% | -24.0% | +
Cc1ccc(C(=O)NC(=S)Nc2ccccc2N2CCCC2)cc1[N+](=O)[O-] | ? | 4.9%[11.6 µM] | -14.4% | -31.3% | -1.0% | -14.4% | +
O=C(CCl)Nc1ccc(Oc2cnc3ccccc3n2)cc1 | 10µM* | -4.2% | / | -23.1% | 6.4% | / | +
Cc1csc(C(C)N(C)C(=O)c2cc(NC(=O)C3CCC3)c3c(c2)nc(-c2ccncc2)n3C)n1 (stereo not drawn) | / | / | -10.7% | / | / | i | /
COc1ccccc1NC(=S)NNC(=O)c1cc(C)n(C)n1 | ? | 148.0% | 1.8% | -3.2% | ? | -4.8% | i
Cc1ccc(-c2nc3ccccn3c2NC(=O)c2ccco2)cc1 | ? | -3.8% | -7.2% | -31.3% | 0.5% | -14.4% | i
OC1(c2cccc(C(F)(F)F)c2)CCN(Cc2nnnn2CCc2ccccc2)CC1 | ? | 4.7% | -12.0% | 180.8% | -4.8% | / | i
Cc1ccc2cccnc2c1N | ? | 39.3% | -0.9% | -3.6% | -6.2% | -3.9% | i
CCNC(=S)NNC(=O)c1ccccn1 | ? | -38.5% | ? | -16.1% | ? | ? | i
Cc1cc(C)c2c(NC(=O)CCl)nn(C)c2n1 | 11.2µM* | -6.5% | ? | -5.6% | -0.9% | 4.47µM* | +
CCSc1ccccc1C(=O)N1CCN(c2ccccc2F)CC1 | ? | -16.2% | / | 25.9% | 1.5% | / | i
Cc1onc(-c2ccccc2)c1C(=O)NC(=S)NNC(=O)c1ccc(O)cc1O | 14.1µM* | -22.0% | -21.2% | -49.5% | 0.9% | -9.0% | +
C[n+]1cn(/N=C/c2ccccc2)c2ccccc21 | ? | -0.5% | -16.1% | -8.0% | -4.9% | i | i
CCSc1nnc(-c2ccc(Cl)cc2)c2ccccc12 | 0.1% | -15.1% | / | 12.1% | ? | / | /
Cc1cc(SCC(=O)N/N=C/c2ccccc2C(=O)O)c(C)cc1Br | -1.0% | 98.3% | -6.9% | -25.5% | -14.0% | i | /
COc1ccc(NC(=O)N2CCC(n3nnc4cc(C)ccc43)CC2)cc1 | ? | 11.6% | -13.0% | -15.7% | 8.3% | -2.6% | i
Cc1ccccc1NC(=O)/C(=C\c1cccs1)NC(=O)c1ccco1 | ? | 2.8% | / | -17.1% | -0.2% | / | i
Cc1c(Cl)cccc1NC(=O)C(=O)NCC(c1cccnc1)N1CCN(c2ccccc2)CC1 (stereo not drawn) | / | / | -20.4% | / | -2.0% | -12.6% | /
CN(C)C(Cc1ccccc1)C(=O)c1ccc(-c2ccccc2)cc1 (stereo not drawn) | 3.16µM* | -6.6% | / | 17.8% | 0.1% | / | i
CC(=O)NC(c1ccccc1)c1cc([N+](=O)[O-])c2cccnc2c1O (stereo not drawn) | 1.7% | -27.2% | ? | -23.2% | -10.0% | ? | /
CCC(C)n1c(O)c(/C=N/NC(=O)c2ccncc2)c(=O)[nH]c1=S (stereo not drawn) | 11.2µM* | 13.8% | 6.4% | -33.1% | -12.0% | 12.6% | i
COc1cccc(C(NC(C)=O)c2ccc3cccnc3c2O)c1 (stereo not drawn) | 3.16µM* | -80.9% | ? | -17.5% | -9.5% | ? | i
CC(C)Oc1ccc(CNC(=O)Cn2c(=O)oc3ccccc32)cc1 | 3.1% | -8.6% | 1.9% | -8.9% | 14.0% | -9.7% | /
O=C(CSc1oc(-c2ccc(F)cc2)nc1S(=O)(=O)c1ccc(F)cc1)NCC1CCCO1 (stereo not drawn) | ? | -0.4% | -3.1% | -16.4% | -9.6% | 1.0% | i
CCN(CC)c1ccc(NC(=O)c2c(C)nn(-c3ccc(F)cc3)c2-n2cccc2)c(C)c1 | / | / | -9.1% | / | 15.1% | -15.3% | /
SMILES | SARS PLpro yeast-1 | AMA1 RON2 block | Vaccinia Venus | AmpC inh no detg | AmpC detergent | VACV mCherry inh | SARS PLpro yeast-2
C[C@]12c3[nH]c4ccccc4c3CCN1C(=O)C(CC(=O)NCCc1ccccn1)C[C@@H]2C(=O)N1CCCCC1 (stereo partly drawn) | 0.7% | 30.2% | -10.2% | 287.7% | / | i | /
CCOc1ccc(NC(=O)CC2S/C(=N/N=C3CCCCCC3)NC2=O)cc1 (stereo not drawn) | ? | 135.0% | / | 10.7% | 1.1% | / | i
CCN1CCCC1CNCc1cc2c(OC)c(OC)c(OC)cc2nc1N(C)C (stereo not drawn) | / | / | 11.0% | / | / | -8.0% | /
Cc1ccc(-n2c(O)c(/C=N/NC(=O)C3COc4ccccc4O3)c3ccccc3c2=O)cc1 (stereo not drawn) | ? | 68.8% | -17.5% | -37.4% | -2.2% | -25.1% | ?
CC(C)c1ccc(NC(=O)CN2C(=O)NC3(CCCC3)C2=O)cc1 | 3.55µM* | -13.2% | -10.4% | -1.1% | -1.4% | -16.0% | i
O=C(Cn1nc(Cl)nc1Cl)c1ccc2c(c1)OCCO2 | 11.2µM* | 42.1% | -5.3% | -20.8% | ? | -9.2% | ?
COc1ccc(C2=NN(C(=O)COc3ncnc4ccccc34)C(c3ccco3)C2)cc1 (stereo not drawn) | -1.1% | -13.3% | -16.8% | 19.3% | -1.0% | -12.4% | /
O=C(N=C1SCC(=O)N1c1ccccc1)c1ccco1 | ? | -0.5% | 21.5% | -20.2% | 0.2% | / | i
CCOc1ccc(N2C(=O)CC(SC(=NC)Nc3ccc4c(c3)OCO4)C2=O)cc1 (stereo not drawn) | ? | -4.5% | -25.6% | -6.0% | ? | i | ?
COc1ccc(OC)c2c(C)ccnc12 | / | / | -15.9% | / | / | -5.5% | /
CCCCCN(C(=O)NC(=O)Nc1ccccc1C)S(=O)(=O)c1ccccc1 | ? | -19.4% | -23.0% | -10.9% | 0.0% | -23.1% | i
COC1OC(COC(=O)c2ccccc2)C(OC(=O)c2ccccc2)C1OC(=O)c1ccccc1 (stereo not drawn) | 1.8% | 0.8% | / | -1.9% | -5.7% | / | /
Cc1c(NC(=O)COc2ncnc3c(Cl)cc(Cl)cc23)c(=O)n(-c2ccccc2)n1C | ? | -2.6% | -3.6% | -5.6% | -14.9% | -10.1% | i
Cc1[nH]n(-c2ccccc2)c(=O)c1/C=N\NC(=O)C1COc2ccccc2O1 (stereo not drawn) | 10µM* | 10.9% | -23.7% | -42.6% | -1.4% | -19.2% | i
CNC(=S)N/N=C/C1=CCC2CC1C2(C)C (stereo not drawn) | 12.6µM* | 59.4% | -12.2% | -30.6% | -14.8% | -30.0% | +
COc1ccccc1C1CN(Cc2cccnc2)Cc2ccccc2O1 (stereo not drawn) | / | / | 5.8% | / | / | -11.9% | /
COc1cccc(/C=N/NC(=O)c2nc(-c3ccccc3)cc(-c3ccccc3)n2)c1O | 11.2µM* | 43.0% | -17.4% | -30.6% | -13.6% | -21.2% | +
Cc1ccc(N2CN(Cc3ccco3)CNC2=S)c(C)c1 | ? | -5.9% | -13.6% | -27.1% | -6.8% | -13.9% | ?
